Assay [1] in a line: qHTS assay to identify small molecule antagonists of the progesterone receptor (PR) signaling pathway - cell viability counter screen (AID 1346798). Also: series mostly up to about 92 µM; nearly all actives have a fitted effect of over 50% in size. In outline:
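PR-UAS-bla HEK293T cells, 3,000/well in 2% charcoal-stripped FBS medium, dosed with compounds plus R5020 agonist and incubated 16 h at 37C. Viability then measured in the same wells by CellTiter-Glo luminescence after 30 min at RT.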
(In general: In qHTS, concentration-response curves come from the screen itself.)

Assay [2] in a line: qHTS assay to identify small molecule agonists of the progesterone receptor (PR) signaling pathway - cell viability counter screen (AID 1346799; calls by dose curve; also: nearly all actives have a fitted effect of over 45% in size). Summed up: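 Counter screen in the PR-UAS-bla HEK293T wells (2% charcoal-stripped FBS, 16 h compound exposure at 37 C) after the bla read. CellTiter-Glo added, 30 min at room temperature, luminescence read as cell viability.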
Assay [3] can be described thus: qHTS assay to identify small molecule antagonists of the TGF-beta/Smad signaling pathway - cell viability counter screen (AID 1346824). Also: nearly all actives have a fitted effect of over 50% in size. In outline:
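Cytotoxicity counter-screen run in the same wells as the beta-lactamase Smad reporter read: CellTiter-Glo luminescence after 30 min at room temperature. HEK 293T SBE-bla cells had 5 hr compound exposure at 37 C with TGF-beta1 (0.25 ng/mL stock).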

Assay [4] in a line: qHTS assay to identify small molecule agonists of the TGF-beta/Smad signaling pathway - cell viability counter screen (AID 1346829). Also: top concentration of the series differs between compounds; nearly all actives have a fitted effect of over 45% in size. Summed up: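 CellTiter-Glo luminescence readout; SBE-bla HEK 293T cells, overnight plating, compound 5 hr at 37 C/5% CO2, then bla substrate 2 hr RT, then CellTiter-Glo 30 min RT.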
The nature of assay [5]: qHTS assay to identify small molecule agonists of the TGF-beta/Smad signaling pathway (AID 1346859; active = well fitted activation curve with a large enough effect in the signal ratio in the repeat runs, not every such curve was filed as active; the % refers to the signal ratio; also: series mostly up to about 77 µM). Summed up: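 SBE-bla HEK293T cells plated overnight, then compound exposure for 5 h at 37 C. Beta-lactamase reporter read with LiveBLAzer B/G FRET substrate after 2 h at room temperature, fluorescence at 405 nm excitation, 460/530 nm emission.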
Assay [6] is described as follows: Human pregnane X receptor (PXR) small molecule agonists, qHTS cell viability counter screen (AID 1346977). Also: nearly all actives have a fitted effect of over 50% in size. Summed up:
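PXR-Luc HepG2 cells (2,000/well, 5% charcoal-stripped FBS) preincubated 5 hr, then exposed to compounds 24 hr at 37 C. Viability read in the same wells by CellTiter-Fluor fluorescence, reagent added at 23 hr, 1 hr incubation.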

Assay [7] can be described thus: Caspase-3/7 induction in HepG2 cells by small molecules, qHTS assay (AID 1346978). Also: nearly all actives have a fitted effect of over 15% in size. Summed up: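 Caspase-3/7 induction was measured by Caspase-Glo 3/7 luminescence (30 min, room temperature) after a 17 hr compound exposure of wild-type HepG2 cells seeded at 2,000 per well and pre-incubated 5 hr.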
Assay [8] can be described thus: Caspase-3/7 induction in CHO-K1 cells by small molecules, qHTS cell viability counter screen (AID 1346979). Also: nearly all actives have a fitted effect of over 35% in size. Summed up: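 Wild-type CHO-K1 cells (1,500/well) treated with compound after 5 h plating; after 16 h at 37C, viability read as CellTiter-Fluor fluorescence following 1 h reagent incubation, in the same wells as the caspase read.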
Assay [9] has as its target Nuclear receptor subfamily 1 group I member 2 (Homo sapiens) (UniProt O75469). Kind of assay: Human pregnane X receptor (PXR) small molecule agonists, qHTS assay (AID 1346982). Also: nearly all actives have a fitted effect of over 35% in size. Summed up:
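We seeded PXR-Luc HepG2 cells in assay medium containing 5% charcoal-stripped FBS, added compounds 5 hr later, incubated 24 hr, and read luminescence with ONE-Glo reagent.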

For assay [10], the target named is Cytochrome P450 2C19 (Homo sapiens) (UniProt P33261). Kind of assay: Cytochrome P450 Family 2 Subfamily C Member 19 (CYP2C19) small molecule antagonists: luciferase reporter qHTS assay (AID 1671197). Also: nearly all actives have a fitted effect of over 65% in size. Also: potency is read from the fitted curve at half-maximal effect. Summed up: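 Enzyme-substrate mix with proluciferin substrate (P450-Glo CYP2C19 system) preincubated with compounds 10 min at room temperature; NADPH regeneration solution added, 37C for 1 h; detection reagent stops reaction, luminescence read after 20 min. Ketoconazole positive control.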
Background: In a reporter assay the amount or activity of a reporter protein is the signal.

Assay [11] has as its target Progesterone receptor (Homo sapiens) (UniProt P06401). The experiment in a line: qHTS assay to identify small molecule agonists of the progesterone receptor (PR) signaling pathway (AID 1346784; calls by dose curve; also: nearly all actives have a fitted effect of over 30% in size). Summed up: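 PR-UAS-bla HEK 293T cells (beta-lactamase reporter under UAS) in 2% charcoal-stripped FBS, dosed with 23 nL compound after 6 hr, incubated 16hr at 37C. LiveBLAzer B/G FRET substrate added, fluorescence read after 2 hours.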

Assay [12] in a line: Caspase-3/7 induction in CHO-K1 cells by small molecules, qHTS assay (AID 1346980). Also: nearly all actives have a fitted effect of over 15% in size. In outline:
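Luminescent Caspase-Glo 3/7 read (30min, room temperature) quantified apoptosis induction. Cells were wild-type CHO-K1, treated with compound for 17hr at 37 C and 5% CO2.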

Assay [13] in a line: Caspase-3/7 induction in HepG2 cells by small molecules, qHTS cell viability counter screen (AID 1346981). Also: series mostly up to about 92 µM; nearly all actives have a fitted effect of over 30% in size. Summed up: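 Multiplexed with the caspase-3/7 assay: HepG2 cells, 16 hr compound treatment, CellTiter-Fluor viability detection by fluorescence.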
The target of assay [14] is Cytochrome P450 2D6 (Homo sapiens) (UniProt P10635). The experiment in a line: Cytochrome P450 Family 2 Subfamily D Member 6 (CYP2D6) small molecule antagonists: luciferase reporter qHTS assay (AID 1671196). Also: nearly all actives have a fitted effect of over 50% in size. Also: potency is read from the fitted curve at half-maximal effect. In outline:
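Luminescence (RLU), read 20 min after detection reagent, indicated CYP2D6 conversion of proluciferin to luciferin during a 1 h NADPH-dependent reaction at room temperature.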

Assay [15] concerns the target Thyrotropin-releasing hormone receptor (Homo sapiens) (UniProt P34981). Kind of assay: qHTS assay to identify small molecule antagonists of the thyrotropin-releasing hormone receptor (TRHR) signaling pathway (AID 1346877; active = well fitted inhibition curve with a large enough effect in the repeat runs, not every such curve was filed as active; also: series mostly up to about 51 µM). Summed up: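 Screening used HEK293 cells engineered with TRHR, with a brief 5 min room-temperature compound exposure preceding addition of TRH to 1 nM. The read-out was kinetic calcium-dye fluorescence, concentration-response from 15 doses in triplicate.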

Assay [16] has the same target. The experiment in a line: qHTS assay to identify small molecule agonists of the thyrotropin-releasing hormone receptor (TRHR) signaling pathway (AID 1346891; calls by dose curve; also: series mostly up to about 58 µM). In outline:
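HEK293 cells expressing TRHR plated 18 h at 37 C/5% CO2, calcium dye-loaded 2 h at 37 C, then compound added (agonist mode); kinetic calcium fluorescence read 3 min at 1 s intervals; 15 concentrations in triplicate.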

The target of assay [17] is Nuclear receptor subfamily 1 group I member 2 (Rattus norvegicus) (UniProt Q9R1A7). The experiment in a line: Rat pregnane X receptor (rPXR) activation by small molecules, qHTS assay (AID 1346983). Also: nearly all actives have a fitted effect of over 20% in size. The settings on record: rPXR luciferase reporter cells, One-Glo luminescence, 24 h; active compounds read high. In outline: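 Luminescent readout (One-Glo luciferase, 30 min room temperature) followed 24 hr compound treatment at 37 C of rPXR cells plated 2,000 per well and preincubated 5hr; qHTS format with compounds delivered in DMSO.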

The target of assay [18] is Nuclear receptor subfamily 1 group I member 2 (Homo sapiens) (UniProt O75469). The experiment in a line: CYP3A4 induction through human pregnane X receptor (PXR) by small molecules, qHTS assay (AID 1346984). Also: nearly all actives have a fitted effect of over 40% in size. In outline: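 qHTS, concentration-response format: HepG2 DPX-2 line, PXR/CYP3A4-luc. Exposure 24 h, 37C. Substrate Luciferin-IPA 3uM final, 3 h. Detection One-Glo, 30 min RT.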

Assay [19] has the same target. Kind of assay: Human pregnane X receptor (PXR) activation by small molecules, qHTS assay (AID 1346985). Also: nearly all actives have a fitted effect of over 40% in size. In outline: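 DPX-2 cells (HepG2 co-transfected with a PXR response element and a CYP3A4-promoter luciferase construct) were seeded at 2,000 per well, rested 5 hr at 37C, then exposed to DMSO-dissolved compounds for 24 hr. Activation was read as luciferase luminescence.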

The target of assay [20] is Progesterone receptor (Homo sapiens) (UniProt P06401). The experiment in a line: qHTS assay to identify small molecule antagonists of the progesterone receptor (PR) signaling pathway (AID 1346795; active = well fitted inhibition curve with a large enough effect in the signal ratio in the repeat runs, not every such curve was filed as active; the % refers to the signal ratio). In outline: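 PR-UAS-bla HEK293T cells with beta-lactamase reporter under UAS control, in 2% charcoal-stripped FBS, treated with compounds plus 1 nM promegestone (R5020, final) for 16 hr at 37C. Read-out: FRET beta-lactamase substrate fluorescence after 2 hr at room temperature.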

Each structure is given as a SMILES string. Values without a mark were called inactive. Records with an inconclusive call do not appear. Active and inactive are the calls of the source. Unless noted, calls follow the shape of the dose curve; as a rule, active = well fitted curve in the direction sought with a large enough effect in the repeat runs; inconclusive = weak or mixed curves; inactive = no such curve, though single readings can be large; an effect the other way counts as inactive or inconclusive.
% is scaled to controls: 0 for no effect and ±100 for the full control effect.

Chain of Cytochrome P450 2D6 (Homo sapiens) (P10635 whole entry, looked up): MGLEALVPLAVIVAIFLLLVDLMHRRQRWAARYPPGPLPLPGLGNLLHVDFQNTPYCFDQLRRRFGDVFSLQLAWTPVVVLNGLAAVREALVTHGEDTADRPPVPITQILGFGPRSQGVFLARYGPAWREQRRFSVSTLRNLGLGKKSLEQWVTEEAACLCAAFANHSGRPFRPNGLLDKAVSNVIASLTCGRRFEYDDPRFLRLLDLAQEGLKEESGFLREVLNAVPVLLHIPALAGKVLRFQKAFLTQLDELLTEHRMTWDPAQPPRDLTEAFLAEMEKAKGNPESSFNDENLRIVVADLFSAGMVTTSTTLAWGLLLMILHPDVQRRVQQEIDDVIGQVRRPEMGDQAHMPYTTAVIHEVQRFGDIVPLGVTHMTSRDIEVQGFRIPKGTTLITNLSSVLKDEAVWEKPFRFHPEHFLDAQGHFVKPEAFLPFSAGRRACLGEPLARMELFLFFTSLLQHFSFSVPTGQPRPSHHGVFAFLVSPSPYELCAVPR
Chain of Progesterone receptor (Homo sapiens) (P06401 whole entry, looked up): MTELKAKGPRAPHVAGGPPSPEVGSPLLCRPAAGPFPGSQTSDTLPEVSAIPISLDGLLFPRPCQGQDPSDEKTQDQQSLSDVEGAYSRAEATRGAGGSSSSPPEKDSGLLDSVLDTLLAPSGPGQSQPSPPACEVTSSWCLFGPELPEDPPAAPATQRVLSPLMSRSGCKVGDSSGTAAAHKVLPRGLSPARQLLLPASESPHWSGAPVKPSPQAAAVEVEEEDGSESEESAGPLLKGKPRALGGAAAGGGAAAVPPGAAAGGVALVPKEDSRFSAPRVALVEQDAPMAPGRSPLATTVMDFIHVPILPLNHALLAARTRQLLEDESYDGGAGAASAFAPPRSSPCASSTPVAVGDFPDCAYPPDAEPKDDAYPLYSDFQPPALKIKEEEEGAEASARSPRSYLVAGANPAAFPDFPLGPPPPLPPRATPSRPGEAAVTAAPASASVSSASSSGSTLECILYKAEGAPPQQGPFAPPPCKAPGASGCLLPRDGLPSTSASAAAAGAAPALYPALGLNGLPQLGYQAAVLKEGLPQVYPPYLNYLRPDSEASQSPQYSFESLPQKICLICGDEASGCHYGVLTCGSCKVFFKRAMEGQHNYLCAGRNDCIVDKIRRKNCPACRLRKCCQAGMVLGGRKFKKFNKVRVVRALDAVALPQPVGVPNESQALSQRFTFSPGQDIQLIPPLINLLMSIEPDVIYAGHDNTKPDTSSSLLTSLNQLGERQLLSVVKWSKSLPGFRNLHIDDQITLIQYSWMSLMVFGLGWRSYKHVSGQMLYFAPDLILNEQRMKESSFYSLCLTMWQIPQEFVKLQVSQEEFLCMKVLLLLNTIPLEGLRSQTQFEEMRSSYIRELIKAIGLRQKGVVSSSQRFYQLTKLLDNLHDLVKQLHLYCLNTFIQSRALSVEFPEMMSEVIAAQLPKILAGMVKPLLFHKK
Chain of Nuclear receptor subfamily 1 group I member 2 (Homo sapiens) (O75469 whole entry, looked up): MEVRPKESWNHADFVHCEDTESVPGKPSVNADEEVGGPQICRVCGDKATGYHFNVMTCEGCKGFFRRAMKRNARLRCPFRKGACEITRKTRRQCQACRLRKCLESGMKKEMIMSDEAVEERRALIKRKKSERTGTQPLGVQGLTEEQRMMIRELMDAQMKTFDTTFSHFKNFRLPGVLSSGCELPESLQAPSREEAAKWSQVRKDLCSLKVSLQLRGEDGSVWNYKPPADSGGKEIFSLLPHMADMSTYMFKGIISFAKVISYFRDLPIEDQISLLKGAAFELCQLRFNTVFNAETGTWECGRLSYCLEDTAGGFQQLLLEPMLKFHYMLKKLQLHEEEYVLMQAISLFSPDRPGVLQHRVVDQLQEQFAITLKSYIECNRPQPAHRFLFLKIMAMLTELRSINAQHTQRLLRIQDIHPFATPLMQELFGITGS
Chain of Cytochrome P450 2C19 (Homo sapiens) (P33261 whole entry, looked up): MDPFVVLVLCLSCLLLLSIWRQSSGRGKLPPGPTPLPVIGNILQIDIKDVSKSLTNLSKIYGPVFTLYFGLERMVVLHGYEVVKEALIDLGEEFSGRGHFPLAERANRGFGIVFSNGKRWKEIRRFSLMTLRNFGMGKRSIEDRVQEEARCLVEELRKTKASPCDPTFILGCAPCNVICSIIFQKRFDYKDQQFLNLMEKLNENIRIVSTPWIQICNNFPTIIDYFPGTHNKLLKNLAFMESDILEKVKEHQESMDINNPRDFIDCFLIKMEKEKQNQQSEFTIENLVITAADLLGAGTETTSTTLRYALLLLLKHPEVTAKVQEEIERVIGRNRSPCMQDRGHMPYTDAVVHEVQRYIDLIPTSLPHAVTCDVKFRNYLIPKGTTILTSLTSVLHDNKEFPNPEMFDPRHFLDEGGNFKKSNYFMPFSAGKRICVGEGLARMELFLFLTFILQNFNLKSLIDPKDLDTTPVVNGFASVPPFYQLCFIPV
Chain of Thyrotropin-releasing hormone receptor (Homo sapiens) (P34981 whole entry, looked up): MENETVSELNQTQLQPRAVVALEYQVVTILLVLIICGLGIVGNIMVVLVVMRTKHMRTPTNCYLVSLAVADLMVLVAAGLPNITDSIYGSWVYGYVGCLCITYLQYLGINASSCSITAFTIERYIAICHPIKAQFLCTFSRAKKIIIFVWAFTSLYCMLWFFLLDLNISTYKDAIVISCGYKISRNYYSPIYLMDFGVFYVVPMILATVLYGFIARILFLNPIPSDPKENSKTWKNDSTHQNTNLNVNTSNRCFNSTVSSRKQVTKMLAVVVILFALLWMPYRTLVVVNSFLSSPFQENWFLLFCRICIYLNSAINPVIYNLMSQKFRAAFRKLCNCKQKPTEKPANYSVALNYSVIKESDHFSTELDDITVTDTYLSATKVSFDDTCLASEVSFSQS
Chain of Nuclear receptor subfamily 1 group I member 2 (Rattus norvegicus) (Q9R1A7 whole entry, looked up): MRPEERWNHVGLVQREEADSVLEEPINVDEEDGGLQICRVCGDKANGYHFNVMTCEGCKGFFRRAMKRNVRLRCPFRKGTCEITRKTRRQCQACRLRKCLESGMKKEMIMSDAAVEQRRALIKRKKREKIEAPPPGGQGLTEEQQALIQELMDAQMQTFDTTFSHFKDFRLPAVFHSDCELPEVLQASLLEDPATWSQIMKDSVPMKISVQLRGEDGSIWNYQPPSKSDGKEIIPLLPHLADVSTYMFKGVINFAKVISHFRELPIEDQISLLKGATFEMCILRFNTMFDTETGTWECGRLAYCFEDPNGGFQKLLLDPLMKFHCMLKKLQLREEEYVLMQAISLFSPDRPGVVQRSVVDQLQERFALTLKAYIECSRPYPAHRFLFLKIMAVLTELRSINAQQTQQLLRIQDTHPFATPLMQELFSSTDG

With `CC(=O)OCC(=O)[C@@]1(O)CCC2C3CCC4=CC(=O)CC[C@]4(C)C3[C@@H](O)C[C@@]21C` (stereo not given in full), the Potency entry in [1], in assay [2], in assay [3], in assay [6], in assay [7] and in assay [8] was “inactive” each time. In addition, the Potency entry in assay [9] and in assay [10] was “inactive” in each case. For the same compound, the compound was classed as inactive in assay [4] and in assay [5].

With `CC(=O)OCC(=O)[C@@]1(O)CC[C@H]2[C@@H]3CCC4=CC(=O)CC[C@]4(C)[C@H]3C(=O)C[C@@]21C`, the Potency result in assay [11], in [1], in assay [2], in assay [3], in assay [7] and in [13] was “inactive” each time. The Potency entry in [9] and in [10] was “inactive” throughout. Further, the call in assay [4], in [5] and in assay [12] was inactive. In [14], the Potency is 2.45 µM (active).

Consider `C=CCS(=O)(=O)O`, for which the Potency entry in [11], in assay [1], in [2], in assay [3], in [7] and in assay [8] was “inactive” in each case. In addition, the Potency result in assay [13], in assay [14] and in [10] was “inactive” throughout. Besides, the compound was classed as inactive in [4], in [5], in [15], in assay [16] and in assay [12].

For `Cc1c(NC(C)C)c(=O)n(-c2ccccc2)n1C`, the Potency entry in [11], in [1], in assay [2], in [3], in assay [6] and in assay [7] was “inactive” throughout. In addition, the Potency entry in assay [8], in assay [13], in assay [9], in assay [18], in assay [19] and in assay [14] was “inactive” in each case. In assay [10], the Potency entry is “inactive”. Further, the compound was classed as inactive in assay [4], in assay [5], in assay [16] and in assay [12]. For the same compound, the max activation in [17] is -1.85%.

Regarding `O=c1[nH]c(=O)n([C@H]2C[C@H](O)[C@@H](CO)O2)cc1I`, the Potency result in assay [20], in assay [1], in assay [3], in assay [6], in assay [7] and in assay [8] was “inactive” throughout. For the same compound, the Potency result in assay [13], in assay [14] and in [10] was “inactive” throughout. For the same compound, the call in [4], in assay [5] and in [12] was inactive. Also, the max activation in assay [17] was 6.42%.

For the compound `COc1ccc2c(c1)c(CC(=O)OCC(=O)O)c(C)n2C(=O)c1ccc(Cl)cc1`, the Potency result in [11], in assay [20], in [3], in assay [7], in assay [9] and in assay [14] was “inactive” in each case. For the same compound, the Potency entry in assay [10] was “inactive”. In addition, the compound was called inactive in assay [4], in [15], in assay [16] and in assay [12].

With `CCCCNC(=O)NCCCC`, the Potency entry in [20], in [2], in assay [6], in [7], in assay [13] and in assay [9] was “inactive” each time. In addition, in assay [14], the Potency result is “inactive”. For the same compound, the outcome in assay [4], in assay [5], in assay [15] and in assay [16] was inactive. In addition, the Potency in assay [10] is 39.9 µM (active).

For the origin of these results see PubChem BioAssay (Tox21).
